Assay outcomes deposited in PubChem by several laboratories.
ANO1 block: blocks the mouse calcium-activated chloride channel TMEM16A. Q8BHY3. HEK293 TMEM16A/YFP iodide influx fluorescence, ionomycin. normalized B-score (activity score, 25-100; higher = stronger inhibition) at 10 µM. 310,000 compounds, 1.2% hits. AID 588511;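 active = ratio plate-corrected score three or more library SD toward inhibition, starting fluorescence score within five deviations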;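 note: score derived from kinetic fluorescence span divided by baseline fluorescence per well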
HDAC3 inh: inhibitors of human histone deacetylase 3 | recombinant HDAC3, fluorogenic peptide/trypsin coupled, fluorescence | 320,000 compounds, 0.15% hits | inhibition, % at 8.3 µM; in the data active = inhibition above about 26%, passing the limit was not always enough; inconclusive = no clear call, values can overlap the other calls
ANO1 activ: activators or potentiators of mouse TMEM16A chloride channel | HEK293 TMEM16A/YFP-H148Q/I152L, iodide quench fluorescence; hits give low values | B-score at 10 µM | 340,000 compounds, 0.3% hits;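 active = fluorescence-ratio B-score plate-corrected deviation score at least 3 library SD below zero, with starting fluorescence score within 5 deviations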;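 note: channel opened by trigger with iodide after compound preincubation; score built on the fluorescence ratio of max minus min over baseline; more negative score means more quench and so TMEM16A activation or potentiation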
PHOSPHO1 block: inhibitors of human PHOSPHO1 phosphatase; AID 1565; Q8TCT1; inhibition, % at 13.3 µM; recombinant PHOSPHO1, absorbance phosphatase assay; 290,000 compounds, 1.1% hits; in the data active = inhibition above about 60%
CHT inh: inhibits the human high affinity choline transporter. Q9GZV3. CHT-expressing cells, membrane potential dye, choline response; hits give low values. B-score at 10 µM. 310,000 compounds, 0.86% hits. AID 488975;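 active = B-score over 3 SD under the library average, and starting fluorescence ratio not unusually high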;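 note: choline stimulus applied at its EC90 after an EC20 pre-addition; B-score computed on integrated fluorescence ratio after choline addition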
CHT PAM: allosterically activates the human high affinity choline transporter; Q9GZV3; CHT-expressing cells, membrane potential dye, choline EC20; hits give high values; LV-AA mutant CHT in HEK293 cells; B-score at 10 µM; 310,000 compounds, 0.49% hits;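 active = initial fluorescence not abnormally high and integrated response B-score, plate-corrected, over 3 SD above library mean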
TMEM16A reconf: TMEM16A (mouse) chloride channel inhibition, re-confirmation | HEK293 TMEM16A/YFP-H148Q, iodide quench fluorescence; ionomycin added to raise cell calcium | 2,300 compounds, 39% hits | shares compounds with ANO1 block | inhibition, % at 10 µM;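 active = mean duplicate percent inhibition, scaled so buffer wells are 0 and the reference blocker 100, over three buffer SD above buffer mean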
HEK293 Ca mobil: counter-screen for TMEM16A inhibitors: effect on calcium mobilization; shares compounds with ANO1 block; TMEM16A/YFP HEK293, Fluo4 calcium mobilization; calcium response (% of ionomycin), % at 10 µM; 2,300 compounds, 2% hits; AID 652231;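 active = duplicate-averaged calcium signal over 20% of the ionomycin maximum, relative to buffer baseline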;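 note: each well's signal is peak minus trough fluorescence divided by its pre-addition baseline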
Parental YFP cnt: counter-screen for TMEM16A inhibitors: effect in parental YFP-HEK293 cells; shares compounds with ANO1 block; iodide YFP quench, ionomycin; YFP ratio F(max-min)/F0 at 10 µM; 2,300 tested, under 10 active; AID 652233;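 active = yellow fluorescent protein signal ratio exceeding the buffer control mean by over 5 SD of those controls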;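 note: ratio is mean of duplicate wells from kinetic YFP trace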
ClC-1 inh: rat ClC-1 inhibition, TMEM16A specificity screen; shares compounds with ANO1 block; CHO ClC-1-YFP, iodide influx fluorescence quench; iodide control reads 0, buffer control 100; ratio percent, % at 10 µM; 2,300 tested, under 10 active;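 active = duplicate-mean ratio percent above the mean of iodide-only control wells, which defines zero, plus 5 of their SD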;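 note: higher percent means stronger block of ClC-1 iodide influx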
Hits are given with their value; - = inactive; ? = inconclusive; . = no result given; ! = repeats disagree. An excerpt weighted towards active compounds, which were near 3.2% of everything screened.

SMILES	ANO1 block	HDAC3 inh	ANO1 activ	PHOSPHO1 block	CHT inh	CHT PAM	TMEM16A reconf	HEK293 Ca mobil	Parental YFP cnt	ClC-1 inh
CN(CC(=O)Nc1cccc(C#N)c1)Cc1ccc(Cl)cc1	-	-	-	-	-	-	.	.	.	.
CCOC(=O)C1CCN(C(=O)c2ccc(OCC(=O)Nc3cccc(C(F)(F)F)c3)c(OC)c2)CC1	25	-	-	.	-	-	28.5%	-	-	-
CC(=O)c1cccc(NC(=O)c2ccc(CN3CCc4ccccc4C3)cc2)c1	-	-	-	-	-	-	20%	-	-	-
COc1ccc(C(=O)N2CCC(C(=O)Nc3ccc4c(c3)OCCO4)CC2)cc1	-	-	-	-	-	-	.	.	.	.
CN(C)c1ccc(C(=O)Nc2nc3c(s2)CCCC3)cc1	-	-	-	-	-	-	.	.	.	.
CCOC(=O)c1nn(-c2ccccc2)c2nnc(Cc3ccc(Cl)cc3)c(=O)n12	-	-	-	-	-	-	.	.	.	.
COc1ccccc1CN1CCNC(=O)C1CC(=O)NCc1csc(C)n1 (centres undefined)	-	-	-	-	-	-	.	.	.	.
Oc1nc(-c2ccc(Cl)cc2)n2ccncc12	-	-	-	-	-	-	.	.	.	.
CC(NC(=S)Nc1ccc([N+](=O)[O-])cc1)c1ccncc1 (centres undefined)	-	-	-	-	-	-	.	.	.	.
c1ccc(CNc2ncnc3ccccc23)cc1	25!	-	-	-	-	-	-	-	-	-
Cc1ccnc(NC(=S)N2CCN(c3cccc(C(F)(F)F)c3)CC2)c1	25	-	-	-	-	-	18%	-	-	-
COc1ccc(CNC(=O)CCSc2nc(-c3ccc4c(c3)OCO4)cc(C(F)(F)F)n2)cc1	-	-	-	-	-	-	-	-	-	-
Cc1nc(Nc2ccc(S(N)(=O)=O)cc2)sc1-c1ccccc1	-	-	-	-	-	-	.	.	.	.
CCCN(CC(=O)Nc1ccccc1C)C(=O)c1ccc(Cl)c(S(=O)(=O)N2CCCC2)c1	-	-	-	.	-	-	.	.	.	.
Cc1sc2nc(CSc3ccccc3)nc(N3CCC(C(N)=O)CC3)c2c1C	-	-	-	-	-	-	.	.	.	.
COC(=O)c1ccc(NC(=O)CCN2CCCCC2)cc1	25!	-	-	-	-	-	-	-	-	-
CCOC(=O)c1c(CSc2ccccc2)n(C)c2cc(Br)c(O)c(CN(C)C)c12	-	-	-	-	-	-	.	.	.	.
CNC(=S)N(Cc1ccc(OC)cc1)C1CC(=O)N(c2ccc(Cl)cc2)C1=O (centres undefined)	-	-	-	-	-	-	28%	-	-	-
COC(=O)c1cccc(Nc2ncnc3sccc23)c1	100	-	-	-	-	-	26%	-	-	-
CC(C)(C)c1ccc(Oc2ccc(NC(=O)c3ccco3)cn2)cc1	100	-	-	-	-	-	20%	-	-	-
CCCCCCCCC(=O)Nc1cc(C)ccc1OC	100	-	-	-	-	-	-	-	-	-
COc1ccc(C)cc1-n1nnnc1SCc1cc(=O)n2cc(C)ccc2n1	25	?	-	-	-	-	-	-	-	-
CCOC(=O)c1cn2nc(N3CCCCC3)ccc2n1	-	-	-	-	-	-	.	.	.	.
CCCCOc1ccc(C(=O)OCC(=O)Nc2cc(C)on2)cc1	-	-	-	-	-	-	.	.	.	.
Cc1ccc(C)c(OCC(=O)Nc2nc3ccc([N+](=O)[O-])cc3s2)c1C	100	-	-	-	-	-	-	-	-	-
SMILES	ANO1 block	HDAC3 inh	ANO1 activ	PHOSPHO1 block	CHT inh	CHT PAM	TMEM16A reconf	HEK293 Ca mobil	Parental YFP cnt	ClC-1 inh
CCCC(CC)Sc1nc2c([nH]1)c(=S)n(C)c(=O)n2C (centres undefined)	.	.	-	.	.	.	.	.	.	.
N#Cc1c(C(F)(F)F)cc(-c2ccc(F)cc2)[nH]c1=O	-	-	-	-	-	-	.	.	.	.
Cc1onc(-c2ccccc2)c1C(=O)NC(=S)NNC(=O)c1cc(-c2ccc(F)cc2)n[nH]1	25	-	-	-	-	-	-	-	-	-
COc1cc(-c2noc(C)c2C#Cc2ccsc2)cc(OC)c1OC	100	-	-	-	-	-	28%	-	-	-
CCc1noc(C)c1C(=O)N1CCN(S(=O)(=O)c2ccc(C(C)C)cc2)CC1	-	-	-	.	-	-	.	.	.	.
CC(NC(=O)Cn1cc2c(n1)CCCCC2)c1ccccc1 (centres undefined)	25	-	-	-	-	-	-	-	-	-
CC#CCN1c2ccccc2[C@]23C[C@@H](C(=O)OC)N(C(=O)NC(C)(C)C)C2=NC(C(=O)OC)=C(C(=O)OC)[C@H]13	-	-	-	.	-	-	.	.	.	.
Cc1cccc(NC(=O)c2ccc(CN3CCN(Cc4ccccc4)CC3)cc2)c1	25	.	-	-	-	-	-	-	-	-
CCCCOC(=O)Nc1nnc(COc2ccccc2)s1	25	-	-	-	-	-	-	-	-	-
Cc1ccc(/C=C/C(=O)Oc2ccc(C#N)cc2)o1	-	-	.	-	-	-	.	.	.	.
Cc1cc(=O)oc2cc(OCC(O)CN3CCc4ccccc4C3)ccc12 (centres undefined)	25	-	-	-	-	-	-	-	-	-
Cc1cccc(C)c1NC(=O)C(=O)NCCc1c[nH]c2ccccc12	-	-	-	-	-	-	.	.	.	.
COc1cccc(C(=O)O/N=C(\N)c2ccc([N+](=O)[O-])cc2)c1	-	-	-	-	-	-	.	.	.	.
CCC1C(C#N)=C(SCC(N)=O)NC2=C1C(=O)CC(C)(C)C2 (centres undefined)	-	-	-	-	-	-	.	.	.	.
CCN(c1cccc(C(F)(F)F)c1)S(=O)(=O)c1ccc2c(c1)CCN2C(C)=O	25	-	.	-	-	-	18%	-	-	-
NCCc1ccc(O)c(O)c1	-	-	-	-	-	-	.	.	.	.
COc1cccc(/C=C2\CCC(C3CCCC3)C2=O)c1OC (centres undefined)	25	-	-	-	-	-	18.0%	-	-	-
COc1ccccc1C(=O)Nc1ccc(NC(=O)C2CCCCC2)nc1	-	-	-	-	-	-	.	.	.	.
